# The supplement of paper PMC10037445
# “And” between values parts separate entries of the source, which are not always exact repeats. Identical values can stand only once. Over roughly 2,900 compounds, “NF-kB SEAP reporter activity, fold change vs agonist alone” has its median near 0.99; the highest 2% begin near 2.6. This is one part of a sample in which the highest values are shown more often than they occur.
# Tests used:
# RAW-Dual [1] = assay: NF-kB SEAP reporter activity, fold change vs agonist alone; cytotoxicity flag (confluency mask): cytotoxic (confluency <70% of control); higher = enhanced NF-kB activity
# Procedure, shortened: (§1)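 After 50 nL of library stock was delivered by pin tool to RAW-Dual macrophages (50,000 cells/well, DMEM, 384-well plates), a PRR agonist was added 1 h later and the plates were kept at 37 °C, 5% CO2. Twenty hours later, IRF was read from supernatant by QuantiLuc luminescence and NF-κB by QuantiBlue absorbance at 620 nm. Reporter activity is stated as fold change over agonist-alone wells. Wells with IncuCyte confluency under 70% of agonist controls in both mask sets were counted as cytotoxic.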
# RAW-Dual [2] = assay: NF-kB SEAP reporter activity, fold change vs agonist alone; cytotoxicity flag (confluency mask): not cytotoxic; higher = enhanced NF-kB activity
# Procedure, shortened: as §1
# RAW-Dual [3] = assay: NF-kB SEAP reporter activity, fold change vs agonist alone; higher = enhanced NF-kB activity; conditions: library stock concentration (final ~1000-fold dilution): 10 mM
# Procedure, shortened: as §1
# [4] = agonist: ODN 1826 (TLR9) 0.5 ug/mL
# [5] = agonist: Pam2CSK4 (TLR2/6) 0.1 ug/mL
# [6] = agonist: Pam3CSK4 (TLR2/1) 0.1 ug/mL
# [7] = cytotoxicity flag (confluency mask): cytotoxic (confluency <70% of control), agonist: Imiquimod (TLR7) […]
# [8] = cytotoxicity flag (confluency mask): cytotoxic (confluency <70% of control), agonist: MPLA (TLR4) […]
# [9] = cytotoxicity flag (confluency mask): not cytotoxic, agonist: Imiquimod (TLR7) […]
# [10] = cytotoxicity flag (confluency mask): not cytotoxic, agonist: MPLA (TLR4) […]
smiles,measurement,setting,value
COc1cc(C(=O)NC2CCN(C)CC2)ccc1Nc1ncc2c(n1)N(C1CCCC1)CC(F)(F)C(=O)N2C (library stock concentration (final ~1000-fold dilution): 10 mM),NF-kB SEAP reporter activity,RAW-Dual [1]; agonist: LPS (TLR4) 0.1 ug/mL,5.16
same,NF-kB SEAP reporter activity,RAW-Dual [1]; [4],0.745
same,NF-kB SEAP reporter activity,RAW-Dual [1]; [5],1.3
same,NF-kB SEAP reporter activity,RAW-Dual [1]; [6],3.04
C=CC(=O)Nc1cccc(Nc2nc(Nc3ccc(NC4CN(CCF)C4)cc3OC)ncc2C(F)(F)F)c1 (library stock concentration (final ~1000-fold dilution): 10 mM),NF-kB SEAP reporter activity,RAW-Dual [2]; agonist: LPS (TLR4) 0.1 ug/mL,0.561
same,NF-kB SEAP reporter activity,RAW-Dual [2]; [4],0.536
same,NF-kB SEAP reporter activity,RAW-Dual [2]; [5],0.359
same,NF-kB SEAP reporter activity,RAW-Dual [2]; [6],0.725
Cl.Cl.OCCN1CCN(CC/C=C2/c3ccccc3Sc3ccc(C(F)(F)F)cc32)CC1,NF-kB SEAP reporter activity,RAW-Dual [3]; [7],1.58
same,NF-kB SEAP reporter activity,RAW-Dual [3]; [8],0.876
Cl.Cl.OCCN1CCN(CC/C=C2/c3ccccc3Sc3ccc(C(F)(F)F)cc32)CC1 (library stock concentration (final ~1000-fold dilution): 10 mM),NF-kB SEAP reporter activity,RAW-Dual [1]; agonist: LPS (TLR4) 0.1 ug/mL,0.443
same,NF-kB SEAP reporter activity,RAW-Dual [1]; [4],0.412
same,NF-kB SEAP reporter activity,RAW-Dual [1]; [5],0.431
same,NF-kB SEAP reporter activity,RAW-Dual [1]; [6],0.63
CC(=O)OC12COC1CC(O)C1(C)C(=O)C(O)C3=C(C)C(OC(=O)C(O)C(NC(=O)OC(C)(C)C)c4ccccc4)CC(O)(C(OC(=O)c4ccccc4)C21)C3(C)C (stereo not drawn) (library stock concentration (final ~1000-fold dilution): 10 mM),NF-kB SEAP reporter activity,RAW-Dual [2]; agonist: LPS (TLR4) 0.1 ug/mL,1.2
same,NF-kB SEAP reporter activity,RAW-Dual [2]; [4],0.995
same,NF-kB SEAP reporter activity,RAW-Dual [2]; [5],1.02
same,NF-kB SEAP reporter activity,RAW-Dual [2]; [6],0.841
CC(=O)OC12COC1CC(O)C1(C)C(=O)C(O)C3=C(C)C(OC(=O)C(O)C(NC(=O)OC(C)(C)C)c4ccccc4)CC(O)(C(OC(=O)c4ccccc4)C21)C3(C)C (stereo not drawn),NF-kB SEAP reporter activity,RAW-Dual [3]; [9],1.14
same,NF-kB SEAP reporter activity,RAW-Dual [3]; [10],1.24
CC(C(O)c1ccc(O)cc1)N1CCC(Cc2ccccc2)CC1.CC(C(O)c1ccc(O)cc1)N1CCC(Cc2ccccc2)CC1.O=C(O)C(O)C(O)C(=O)O (stereo not drawn),NF-kB SEAP reporter activity,RAW-Dual [3]; [9],1.14
same,NF-kB SEAP reporter activity,RAW-Dual [3]; [10],0.926
CC(C(O)c1ccc(O)cc1)N1CCC(Cc2ccccc2)CC1.CC(C(O)c1ccc(O)cc1)N1CCC(Cc2ccccc2)CC1.O=C(O)C(O)C(O)C(=O)O (stereo not drawn) (library stock concentration (final ~1000-fold dilution): 10 mM),NF-kB SEAP reporter activity,RAW-Dual [2]; agonist: LPS (TLR4) 0.1 ug/mL,1.19
same,NF-kB SEAP reporter activity,RAW-Dual [2]; [4],0.64
same,NF-kB SEAP reporter activity,RAW-Dual [2]; [5],1.04
same,NF-kB SEAP reporter activity,RAW-Dual [2]; [6],0.922
Cn1c(=O)cc(N2CCCC(N)C2)n(Cc2ccccc2C#N)c1=O (stereo not drawn) (library stock concentration (final ~1000-fold dilution): 10 mM),NF-kB SEAP reporter activity,RAW-Dual [2]; agonist: LPS (TLR4) 0.1 ug/mL,1.04 and 1.31
same,NF-kB SEAP reporter activity,RAW-Dual [2]; [4],0.953 and 1.01
same,NF-kB SEAP reporter activity,RAW-Dual [2]; [5],1.16 and 1.1
same,NF-kB SEAP reporter activity,RAW-Dual [2]; [6],0.92 and 1.24
Cn1c(=O)cc(N2CCCC(N)C2)n(Cc2ccccc2C#N)c1=O (stereo not drawn),NF-kB SEAP reporter activity,RAW-Dual [3]; [9],1.08
O=C(Nc1ccccc1C(=O)NC1CCCCNC1=O)c1cc2ccccc2s1 (stereo not drawn) (library stock concentration (final ~1000-fold dilution): 10 mM),NF-kB SEAP reporter activity,RAW-Dual [2]; agonist: LPS (TLR4) 0.1 ug/mL,2.62
same,NF-kB SEAP reporter activity,RAW-Dual [2]; [4],1.04
same,NF-kB SEAP reporter activity,RAW-Dual [2]; [5],1.1
same,NF-kB SEAP reporter activity,RAW-Dual [2]; [6],1.47
O=C(Nc1ccccc1C(=O)NC1CCCCNC1=O)c1cc2ccccc2s1 (stereo not drawn),NF-kB SEAP reporter activity,RAW-Dual [3]; [9],1.06
same,NF-kB SEAP reporter activity,RAW-Dual [3]; [10],1.16
CC12CC(O)C3CC1(OC1OC(CO)C(O)C(O)C1O)C3(COC(=O)c1ccccc1)C(=O)O2 (stereo not drawn),NF-kB SEAP reporter activity,RAW-Dual [3]; [9],0.925
same,NF-kB SEAP reporter activity,RAW-Dual [3]; [10],1.04
CC12CC(O)C3CC1(OC1OC(CO)C(O)C(O)C1O)C3(COC(=O)c1ccccc1)C(=O)O2 (stereo not drawn) (library stock concentration (final ~1000-fold dilution): 10 mM),NF-kB SEAP reporter activity,RAW-Dual [2]; agonist: LPS (TLR4) 0.1 ug/mL,1.33
same,NF-kB SEAP reporter activity,RAW-Dual [2]; [4],0.943
same,NF-kB SEAP reporter activity,RAW-Dual [2]; [5],1.11
same,NF-kB SEAP reporter activity,RAW-Dual [2]; [6],1.16
CN(c1ncccc1CNc1nc(Nc2ccc3c(c2)CC(=O)N3)ncc1C(F)(F)F)S(C)(=O)=O.Cl,NF-kB SEAP reporter activity,RAW-Dual [3]; [7],0.169
same,NF-kB SEAP reporter activity,RAW-Dual [3]; [8],0.247
CN(c1ncccc1CNc1nc(Nc2ccc3c(c2)CC(=O)N3)ncc1C(F)(F)F)S(C)(=O)=O.Cl (library stock concentration (final ~1000-fold dilution): 10 mM),NF-kB SEAP reporter activity,RAW-Dual [1]; agonist: LPS (TLR4) 0.1 ug/mL,0.194
same,NF-kB SEAP reporter activity,RAW-Dual [1]; [4],0.29
same,NF-kB SEAP reporter activity,RAW-Dual [1]; [5],0.0618
same,NF-kB SEAP reporter activity,RAW-Dual [1]; [6],0.135
CC1OC(OC2C(CO)OC(OC3C(CO)OC(O)C(O)C3O)C(O)C2O)C(O)C(O)C1NC1C=C(CO)C(O)C(O)C1O (stereo not drawn) (library stock concentration (final ~1000-fold dilution): 10 mM),NF-kB SEAP reporter activity,RAW-Dual [2]; agonist: LPS (TLR4) 0.1 ug/mL,1.19
same,NF-kB SEAP reporter activity,RAW-Dual [2]; [4],1.03
same,NF-kB SEAP reporter activity,RAW-Dual [2]; [5],1.02
same,NF-kB SEAP reporter activity,RAW-Dual [2]; [6],1.06
CC1OC(OC2C(CO)OC(OC3C(CO)OC(O)C(O)C3O)C(O)C2O)C(O)C(O)C1NC1C=C(CO)C(O)C(O)C1O (stereo not drawn),NF-kB SEAP reporter activity,RAW-Dual [3]; [9],0.983
same,NF-kB SEAP reporter activity,RAW-Dual [3]; [10],0.951
Nc1nc2cc(-c3ccc4ncc(C(=O)N5CCOCC5)n4c3)ccc2o1 (library stock concentration (final ~1000-fold dilution): 10 mM),NF-kB SEAP reporter activity,RAW-Dual [2]; agonist: LPS (TLR4) 0.1 ug/mL,0.841
same,NF-kB SEAP reporter activity,RAW-Dual [2]; [4],1.02
same,NF-kB SEAP reporter activity,RAW-Dual [2]; [5],0.774
same,NF-kB SEAP reporter activity,RAW-Dual [2]; [6],0.811
CCOC(=O)c1cnc2ccc(-c3cncc(NS(=O)(=O)c4ccccc4)c3)cn12,NF-kB SEAP reporter activity,RAW-Dual [3]; [7],1.31
same,NF-kB SEAP reporter activity,RAW-Dual [3]; [8],2.94
Nc1nc2cc(-c3ccc4ncc(C(=O)N5CCOCC5)n4c3)ccc2o1,NF-kB SEAP reporter activity,RAW-Dual [3]; [9],1.09
same,NF-kB SEAP reporter activity,RAW-Dual [3]; [10],1.09
CCOC(=O)c1cnc2ccc(-c3cncc(NS(=O)(=O)c4ccccc4)c3)cn12 (library stock concentration (final ~1000-fold dilution): 10 mM),NF-kB SEAP reporter activity,RAW-Dual [1]; agonist: LPS (TLR4) 0.1 ug/mL,7.43
same,NF-kB SEAP reporter activity,RAW-Dual [1]; [4],2.4
same,NF-kB SEAP reporter activity,RAW-Dual [1]; [5],1.68
same,NF-kB SEAP reporter activity,RAW-Dual [1]; [6],3.96
Cn1c(-c2ccccc2C(F)(F)F)nnc1C12CCC(c3noc(C4CC(F)(F)C4)n3)(CC1)CC2,NF-kB SEAP reporter activity,RAW-Dual [3]; [9],0.868
same,NF-kB SEAP reporter activity,RAW-Dual [3]; [10],1.3
Cn1c(-c2ccccc2C(F)(F)F)nnc1C12CCC(c3noc(C4CC(F)(F)C4)n3)(CC1)CC2 (library stock concentration (final ~1000-fold dilution): 10 mM),NF-kB SEAP reporter activity,RAW-Dual [2]; agonist: LPS (TLR4) 0.1 ug/mL,1.22
same,NF-kB SEAP reporter activity,RAW-Dual [2]; [4],0.41
same,NF-kB SEAP reporter activity,RAW-Dual [2]; [5],0.827
same,NF-kB SEAP reporter activity,RAW-Dual [2]; [6],1.16
